Assay outcomes deposited in PubChem BioAssay by several laboratories.
NR3A LBD binder – NR3A (human) ligand-binding domain modulation | NR3A LBD differential scanning fluorimetry, Tm shift; 0% = protein alone, 100% = glycine-bound protein | Tm shift relative to glycine control, % at 25 µM | 340,000 tested, 2.5% active | AID 1259313;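 active = melting temperature shift of at least 10% of the positive control shift, at one fixed dose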
Beta cell apopt – blocks beta cell apoptosis. INS-1E cytokine-induced death, ATP luminescence, 48 h; percent of positive-control rescue, neutral wells zero. protection from apoptosis, % (test concentration not listed). 300,000 tested, 0.8% active;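 active = Every replicate reaches about 75%, or at least half do and their mean reaches it too, limit read from the data; inconclusive = At least half of replicates reach the limit but their mean does not; inactive = Under half of replicates reach the limit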;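 note: higher means more ATP so stronger rescue from cytokine killing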
MPTP inh – inhibitors of mitochondrial permeability transition pore; 360,000 tested, 1.4% active; isolated mouse mitochondria, Ca2+ swelling absorbance, 30 min; AID 602449; inhibition, % at 10 µM;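 active = inhibition of 50% or more, scaled per plate between neutral and stimulator controls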
Mdm2-MdmX inh – disrupts the human Mdm2-MdmX interaction | O15151+Q00987 | SaOS-2 split-luciferase Mdm2/MdmX complementation, luminescence | inhibition, % at 8 µM | 330,000 tested, 3% active | AID 485346;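 active = inhibition of at least 50% at 8 µM in the primary screen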
Target sequence (O15151 whole entry, looked up): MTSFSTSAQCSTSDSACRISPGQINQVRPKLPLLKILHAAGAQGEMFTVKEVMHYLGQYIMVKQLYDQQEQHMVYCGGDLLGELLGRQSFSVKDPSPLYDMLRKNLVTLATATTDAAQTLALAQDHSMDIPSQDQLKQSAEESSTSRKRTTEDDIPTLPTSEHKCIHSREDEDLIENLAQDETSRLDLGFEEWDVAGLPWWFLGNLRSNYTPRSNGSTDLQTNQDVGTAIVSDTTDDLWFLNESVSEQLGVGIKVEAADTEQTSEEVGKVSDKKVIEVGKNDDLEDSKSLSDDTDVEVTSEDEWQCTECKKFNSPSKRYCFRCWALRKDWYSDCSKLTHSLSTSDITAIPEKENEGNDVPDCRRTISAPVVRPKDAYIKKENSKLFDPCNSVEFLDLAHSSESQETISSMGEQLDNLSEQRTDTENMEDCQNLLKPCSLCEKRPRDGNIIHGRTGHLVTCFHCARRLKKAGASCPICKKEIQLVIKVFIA
Target sequence (Q00987 whole entry, looked up): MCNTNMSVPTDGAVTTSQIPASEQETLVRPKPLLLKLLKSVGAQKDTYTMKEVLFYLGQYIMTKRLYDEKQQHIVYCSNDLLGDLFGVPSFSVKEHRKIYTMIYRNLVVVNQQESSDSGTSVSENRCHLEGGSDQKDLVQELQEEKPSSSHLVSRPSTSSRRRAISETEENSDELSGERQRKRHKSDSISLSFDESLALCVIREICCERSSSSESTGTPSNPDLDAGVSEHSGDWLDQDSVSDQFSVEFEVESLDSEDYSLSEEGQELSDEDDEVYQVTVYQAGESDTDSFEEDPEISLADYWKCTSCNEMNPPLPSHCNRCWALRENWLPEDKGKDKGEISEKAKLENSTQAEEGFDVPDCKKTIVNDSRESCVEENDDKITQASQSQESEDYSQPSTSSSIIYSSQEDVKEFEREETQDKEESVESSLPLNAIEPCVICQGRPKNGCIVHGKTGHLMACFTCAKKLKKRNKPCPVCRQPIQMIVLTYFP
CSC inhib – blocks cancer stem cells; inhibition, % at 7.5 µM; 300,000 tested, 1.1% active; cancer stem cell-like cells viability, luminescence; AID 2717; in the data active = inhibition above about 75%; inconclusive = no clear call, values can overlap the other calls; tested in HMLE shEcad cells
Gli-Sufu antag – antagonists of Gli-Sufu signaling; inhibition, % at 5 µM; Sufu-KO-LIGHT fibroblasts, Gli luciferase reporter luminescence; AID 588413; 340,000 tested, 0.74% active;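 active = inhibition above about 55%, limit read from the data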
Mdm2-MdmX conf – human Mdm2/MdmX binding inhibition, confirmed; shares compounds with Mdm2-MdmX inh; luminescent assay; inhibition, % at 8 µM; 10,000 tested, 55% active; AID 489028; in the data active = inhibition above about 40%
FLuc counter – full-length luciferase inhibition in Mdm2/MdmX counter-screen; shares compounds with Mdm2-MdmX inh; SaOS-2 full-length luciferase counterscreen, luminescence; inhibition, % at 8 µM; 6,200 tested, 77% active; AID 504607;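 active = mean inhibition at 8 µM reaching about 37%, which flags the compound as non-specific, limit read from the data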;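 note: p53-null SaOS-2 cells with luciferase driven by a doxycycline-inducible promoter; compound on cells about two nights before reading with doxycycline added after day one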
Gli antag conf – confirmation of Gli-SUFU pathway antagonists; shares compounds with Gli-Sufu antag; Sufu-KO-LIGHT cells, Gli luciferase reporter, luminescence; inhibition, % at 5 µM; 2,500 tested, 40% active; AID 602428;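 active = mean inhibition at 5 µM reaching about 45%, limit read from the data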
SufuKO cytotox – counter-screen for Gli-SUFU antagonists: cytotoxicity; shares compounds with Gli-Sufu antag; Sufu-KO-LIGHT cells cytotoxicity, ATP luminescence; cytotoxicity, % at 5 µM; 2,500 tested, 32% active;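 active = mean cytotoxicity at 5 µM above about 25%, limit read from the data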;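 note: cells exposed to compound overnight for roughly 16 to 18 hours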
Wnt3a cs – counter-screen for Gli-SUFU antagonists: Wnt3a reporter inhibition; shares compounds with Gli-Sufu antag; Wnt-LIGHT cells, Wnt3a-driven luciferase reporter, luminescence; inhibition, % at 6.25 µM; 2,500 tested, 20% active;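 active = mean inhibition above about 25%, limit read from the data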
MPTP counter – mitochondrial membrane potential, counter-screen; 5,000 tested, 78% active; inhibition, % at 10 µM; shares compounds with MPTP inh; isolated mitochondria, Rhodamine 123 fluorescence; in the data active = inhibition above about 22%
MPTP abs DR – dose response confirmation of mitochondrial permeability transition pore inhibitors | IC50, µM | isolated mitochondria swelling, absorbance | shares compounds with MPTP inh | 780 tested, 58% active; in the data active = IC50 below about 20 µM
MPTP cs DR – MPTP inhibitor counter-screen activity, dose response; shares compounds with MPTP inh; isolated mitochondria counterscreen, fluorescence read-out; IC50, µM; 780 tested, 49% active; AID 651564; in the data active = IC50 below about 80 µM
Numbers stand for hits; – = inactive; ? = inconclusive; · = not tested or not shown. An excerpt weighted towards active compounds, which were near 6.6% of everything screened.

SMILES | NR3A LBD binder | Beta cell apopt | MPTP inh | Mdm2-MdmX inh | CSC inhib | Gli-Sufu antag | Mdm2-MdmX conf | FLuc counter | MPTP counter | others
CC(=O)N(\C=C/C=C/C=C1\Sc2ccccc2C1=O)c1ccccc1 | – | – | 62 | 81 | – | · | – | · | 62
O=C(Nc1ccccc1)Nc1ccc(Cl)c([N+](=O)[O-])c1 | 23.3 | – | 100.8 | 79.6 | – | – | 50.4 | 42.7 | 99.0
CCOC(=O)C1=CN(Cc2ccco2)S(=O)(=O)N(CC)C1c1cccc(OC)c1 (centres undefined) | – | · | – | – | · | – | · | · | · | Gli antag conf=–;SufuKO cytotox=–;Wnt3a cs=–
COc1cccc(NC(=O)Nc2ccc3c(c2)N(C)C(=O)CS3)c1 | – | – | 88 | 50 | – | – | – | · | 78
CCCCN1/C(=C/c2ccc3ccccc3[n+]2CC)Sc2ccccc21 | – | · | 94 | 77 | · | 88 | 76 | – | 104
NC1=NC[C@H](c2ccccc2)N1CCCCC1CCCCC1 | – | – | 81 | 51 | – | 62 | – | · | 37 | Gli antag conf=54;SufuKO cytotox=34;Wnt3a cs=–
CN(C)CCCN(C(=O)c1ccc2c(c1)CCCC2)c1nc2ccc(Cl)cc2s1 | 11 | – | 90 | 54 | – | – | – | · | –
Cc1ccc(N/C(N)=N/c2nc(CSc3nnc(C)s3)cc(=O)[nH]2)c(C)c1 | – | – | – | 60 | – | – | 56 | 68 | · | Gli antag conf=57;SufuKO cytotox=56;Wnt3a cs=–
CC(C)CC(=O)Nc1ccc(C(=O)CN2C(=O)NC3(CCOc4ccccc43)C2=O)cc1 (centres undefined) | – | – | – | – | – | – | · | · | ·
C[C@H](CO)N1C[C@H](C)[C@H](CN(C)Cc2cccc(F)c2)Oc2ncc(Br)cc2C1=O | · | · | – | · | · | · | · | · | ·
C=CCn1c(SCC(=O)Nc2ccccc2-c2ccccc2)nc2cc(C(=O)O)ccc2c1=O | – | – | – | – | – | – | · | · | ·
O=C(NC(NC(=S)Nc1c(Cl)cc(Cl)cc1Cl)C(Cl)(Cl)Cl)OCc1ccccc1 (centres undefined) | 21 | – | 78 | 86 | – | – | 57 | 56 | 63
COc1ccc(N(CCCN2C(=O)c3cccc4cccc(c34)C2=O)C(=O)c2cccc(OC)c2)cc1 | – | – | – | – | – | – | · | · | ·
Cc1cc(C)cc(-n2ccn(CC(=O)NCCc3ccccc3)c(=O)c2=O)c1 | – | – | – | – | – | – | · | · | · | Gli antag conf=–;SufuKO cytotox=–;Wnt3a cs=–
COc1cc(C(=O)Nc2cccc(C)n2)ccc1OCC(=O)N1CCOCC1 | – | – | – | – | · | – | · | · | ·
COc1ccccc1C(=O)Nc1ccccn1 | – | – | – | – | – | – | · | · | ·
CC1CCCC(NC(=S)Nc2ccc(SC(F)F)cc2)C1C (centres undefined) | – | – | 103 | 90 | ? | – | – | · | 97
COC(=O)c1c(NC(=O)c2ccc(OC(C)C)cc2)sc2c1CC(C)(C)NC2(C)C | – | · | 86.9 | 93.7 | – | – | 76.5 | – | – | MPTP abs DR=–;MPTP cs DR=55.8
CC(NC(=S)Nc1ccccc1OC(F)F)C(C)(C)C (centres undefined) | – | – | – | – | – | – | · | · | ·
CC(C)Nc1ncnc2ccc(Br)cc12 | – | – | 59 | 67 | – | – | 68 | – | 38
CC(C)C(=O)Nc1nc2ccc(S(C)(=O)=O)cc2s1 | – | – | – | – | – | – | · | · | ·
NC(=S)n1[nH]c(-c2ccc([N+](=O)[O-])cc2)c(N=Nc2cccc(Cl)c2)c1=O | 25 | · | 90 | 97 | · | 62 | 91 | 40 | 70
CC1(C)C[C@H](O)[C@@]23C[C@@H](OC2=O)[C@]2(C)C(=CCC4[C@@]5(C)CC[C@H](O)C(C)(C)C5CC[C@]42C)[C@@H]3C1 (some centres undefined) | – | – | · | – | – | – | · | · | ·
COc1ccc(Cn2c(C3CCCCC3)nc3c(c(=O)c4ccccc4n3C)c2=O)cc1 | – | – | · | – | – | – | · | · | ·
CC(C)(C)c1ccc(C(=O)NCCCN2CCN(CCCNC(=O)c3ccc(C(C)(C)C)cc3)CC2)cc1 | – | · | 87 | 95 | 102 | 72 | 95 | 57 | 86 | Gli antag conf=–;SufuKO cytotox=–;Wnt3a cs=–
SMILES | NR3A LBD binder | Beta cell apopt | MPTP inh | Mdm2-MdmX inh | CSC inhib | Gli-Sufu antag | Mdm2-MdmX conf | FLuc counter | MPTP counter | others
CC1CCCC(C)N1C(=O)CNCc1ccc2c(c1)OCO2 (centres undefined) | – | – | – | – | – | – | · | · | ·
Cc1ccc(Sc2ccc(NC(=O)CCl)cc2)cc1C | – | – | 52 | 81 | – | – | – | · | 21
CCCCCCc1cc2cc(C(N)=O)c(=N)oc2cc1O | · | – | · | – | – | · | · | · | ·
O=C(CN1c2cccc3cccc(c23)S1(=O)=O)NCc1ccc(Cl)cc1 | – | – | – | – | – | – | · | · | ·
O=C(C(=O)c1ccc(O)cc1)c1ccccc1 | – | – | – | – | – | – | · | · | ·
COc1cccc(CNC(=O)CSc2nc3c(oc4ccccc43)c(=O)n2CC2CCCO2)c1 (centres undefined) | – | – | – | – | – | – | · | · | ·
CC(=O)Oc1c(C)cc(Cl)cc1C(=O)Nc1ccc([N+](=O)[O-])cc1Cl | – | 106 | 85 | 99 | 120 | 73 | 81 | – | 91
Cn1c(=O)n(C)c2cc([N+](=O)[O-])c(N3CCN(S(=O)(=O)c4ccc(C(C)(C)C)cc4)CC3)cc21 | – | – | 54 | 60 | – | – | – | 70 | 71
O=C1C=C(c2ccc3cc[nH]c3c2)C[C@@H](c2ccc3c(c2)OCO3)C1 | 21 | – | – | 57 | – | 59 | 57 | 53 | · | Gli antag conf=–;SufuKO cytotox=–;Wnt3a cs=–
Cc1ccc(Cl)cc1NC(=O)c1cnn2c1NC(c1ccco1)CC2C(F)(F)F (centres undefined) | – | – | – | – | – | – | · | · | ·
COc1cc(SC)ccc1C(=O)NNC(=O)c1cc(C)oc1C | – | – | – | – | · | – | · | · | ·
Cn1ncc(S(=O)(=O)Cc2ccccc2)c(Cl)c1=O | – | – | – | – | – | – | · | · | ·
O=C(c1ccc(Br)cc1)c1cc([N+](=O)[O-])ccc1N1CCCCC1 | – | – | – | 58 | – | – | 52 | 95 | · | Gli antag conf=60;SufuKO cytotox=60;Wnt3a cs=–
Cn1c(=O)c2c(SCC(=O)N3CCCc4ccccc43)nc(CC(C)(C)C)nc2n(C)c1=O | – | – | 62.5 | 69.1 | – | – | – | · | –
COC(=O)c1sc(NC(=O)c2oc3ccccc3c2C)nc1C | – | – | – | – | – | – | · | · | ·
